# From PubChem BioAssay (NCI)
# This is part of a sample that, as a whole, favours compounds with a hit. Of some 83,000 tested, about 20% had one in any assay.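 Testing used 96-well plates and a 48-hour single-concentration exposure. Example: -40 means 40% of the starting cells died.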 Values without a mark were called inactive. Active and inactive are the calls of the source. Rule for the calls: active = growth percent below 10; inactive = the rest.
# Legend:
# Test in all cases: NCI-60 one-dose screen, 48 h (100 = growth as untreated, 0 = no growth, -100 = all killed)
# Conditions in all cases: 10 µM
# HCT-15 colon = system: HCT-15 colon
# HT29 colon = system: HT29 colon
# SNB-75 CNS = system: SNB-75 CNS
# SNB-19 CNS = system: SNB-19 CNS
# U251 CNS = system: U251 CNS
# PC-3 prostate = system: PC-3 prostate
# SK-MEL-5 melanoma = system: SK-MEL-5 melanoma
# UACC-62 melanoma = system: UACC-62 melanoma
# LOX IMVI melanoma = system: LOX IMVI melanoma
# SK-MEL-28 melanoma = system: SK-MEL-28 melanoma
# SK-MEL-2 melanoma = system: SK-MEL-2 melanoma
# EKVX NSCLC = system: EKVX NSCLC
# SN12C renal = system: SN12C renal
# TK-10 renal = system: TK-10 renal
# ACHN renal = system: ACHN renal
# A498 renal = system: A498 renal
# CCRF-CEM leukemia = system: CCRF-CEM leukemia
# MOLT-4 leukemia = system: MOLT-4 leukemia
# UO-31 renal = system: UO-31 renal
# CAKI-1 renal = system: CAKI-1 renal
SMILES,growth (HCT-15 colon) [%],growth (HT29 colon),growth (SNB-75 CNS),growth (SNB-19 CNS) [%],growth (U251 CNS),growth (PC-3 prostate),growth (SK-MEL-5 melanoma),growth (UACC-62 melanoma) [%],growth (LOX IMVI melanoma) [%],growth (SK-MEL-28 melanoma),growth (SK-MEL-2 melanoma),growth (EKVX NSCLC),growth (SN12C renal) [%],growth (TK-10 renal) [%],growth (ACHN renal) [%],growth (A498 renal),growth (CCRF-CEM leukemia),growth (MOLT-4 leukemia),growth (UO-31 renal),growth (CAKI-1 renal)
CCOC(=O)c1c(C(F)(F)F)n([O-])c2ccc(OC)cc2[n+]1=O,23.7,48.1%,11.8%,25.8,26.6%,-3.79% (active),-29.4% (active),22.8,31.2,60.8%,46.4%,9.51% (active),22.6,49.8,32.1,50.8%,5.58% (active),5.77% (active),–,–
Cc1cn(C(=O)/C(Cl)=C(/Cl)C(=O)O)c2ccccc12,105,110%,73%,106,114%,83.6%,104%,94,93.7,112%,105%,81.7%,97.6,127,97.8,124%,37.2%,103%,59.1%,97.9%
O=[N+]([O-])C1CC2C=CC1C2 (stereo not given),100,99%,93.1%,109,101%,96.9%,106%,103,95.6,110%,92.8%,92.7%,102,112,106,78.2%,–,96.1%,80.8%,95.1%
COc1ccc(-c2nc(SCC(=O)c3ccc(Br)cc3)[nH]c(=O)c2C#N)cc1,112,101%,103%,109,109%,95.1%,110%,104,102,115%,103%,107%,112,99.6,122,78.5%,–,96.8%,86.3%,99.9%
CCN(CC)CC(O)Cc1ccc(OC)cc1 (stereo not given),108,103%,102%,109,108%,96.5%,100%,111,102,116%,96%,98.7%,104,–,108,96.7%,98.9%,95.7%,103%,101%
C/C(=N/NC(=O)c1sc(=S)n(C)c1N)c1cc2cc(Cl)ccc2o1,92.6,92.9%,144%,98.8,97.5%,101%,11.3%,76.2,72.9,128%,98.9%,98.5%,90.8,101,96,-3.76% (active),81.8%,76.5%,–,117%
CC1(C)Cc2c(cn(Cc3ccccc3)c2-c2ccccc2)-c2oncc21,101,79.6%,103%,110,88.9%,86.2%,83.5%,86.7,90.2,112%,102%,85.2%,97,106,99.9,126%,94.2%,86.1%,89.7%,79.8%
O=C(COc1ccc(Cl)cc1Cl)Oc1coc(CSc2nc3ccccc3s2)cc1=O,103,114%,112%,103,97.3%,106%,-78% (active),70.5,90.5,131%,94.5%,106%,92.3,107,101,-21.3% (active),–,86.4%,–,101%
O=[N+]([O-])c1ccc(-c2nc(-c3ccccc3)c(-c3ccccc3)n2-c2ccccc2)cc1,12,16.1%,80.4%,65.9,32.5%,-6.15% (active),61.9%,30.9,18.8,67.6%,-38.1% (active),34.8%,43.6,–,19,41.3%,1.03% (active),-44.6% (active),-6.05% (active),48.1%
O=c1oc2c3ccc4cnccc4c3[nH]c2c2ccccc12,80.9,-19.7% (active),14.1%,14.6,-35% (active),71.4%,28.3%,73.2,13.5,5.14% (active),67.1%,74.2%,73.8,79.3,63.5,55.5%,–,13.7%,–,54.3%
CCOC(=O)c1sc(NC(=O)c2cc(OC)c(OC)c(OC)c2)nc1C,96.9,99.8%,98.5%,118,106%,65.1%,95.6%,88.5,97.3,101%,30.8%,99.8%,92.6,–,105,88.8%,88.3%,87.6%,75.7%,116%
O=C(NNc1nc(N2CCCC2)nc(N2CCCC2)n1)c1ccccc1,108,102%,88.7%,99.6,98.5%,101%,110%,99.3,110,106%,101%,102%,100,–,102,102%,103%,68.4%,81.7%,116%
COc1cc(C2c3cc4c(cc3C(O)C(CO)C2CO)OCO4)cc(OC)c1OC (stereo not given),61.2,5.41% (active),-4.31% (active),35.8,22.3%,25.3%,11.1%,40.8,43.8,44.1%,32.2%,7.57% (active),46.1,46.7,53.9,-0.141% (active),15.6%,16.8%,13.4%,65.9%
CCN(CC)CC(O)CNc1ccnc2cc(Cl)c(Cl)cc12 (stereo not given),69.5,77.6%,92.9%,110,75.4%,80%,84.7%,92.8,73.9,97.6%,108%,92%,79,95.2,98.4,98.7%,94.9%,82.3%,53.7%,80.7%
Nc1c(C(=O)Nc2ccccc2F)sc2nc3c(cc12)C(=O)CCC3,40.2,12.2%,13.7%,41.1,31.6%,23.4%,17.9%,23.7,54.2,64.1%,42.6%,56.3%,49.8,59.7,65.4,-1.01% (active),26.8%,73.6%,76%,4.36% (active)
COc1ccc(-c2csc(-c3cc(Cl)cc(Cl)c3Cl)n2)cc1,89.2,101%,91.6%,103,93.3%,95%,29.2%,63,83.1,107%,96.3%,80.5%,91.3,118,89.7,52.1%,97.4%,89%,–,85.9%
COc1cc(-c2nc(-c3nnc(-c4cccnc4)o3)c3ccccn23)cc(OC)c1OC,111,97.4%,96.7%,102,95%,101%,90.7%,106,97.3,121%,111%,106%,99.6,109,99,83%,–,93.7%,74.9%,104%
